KCNQ2 inh: rat KCNQ2 potassium channel inhibitors, primary screen, cell-based, CHO-K1, FluxOR thallium flux, B-score. 20 min; hits give low values. B-score at 10 µM. 1.1% of 310,000 active;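 active = fluorescence ratio B-score at most minus 3 library SDs, with starting brightness B-score within 2 library SDs, cut at about -5.5 in these data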
Target sequence (O88943 whole entry, looked up): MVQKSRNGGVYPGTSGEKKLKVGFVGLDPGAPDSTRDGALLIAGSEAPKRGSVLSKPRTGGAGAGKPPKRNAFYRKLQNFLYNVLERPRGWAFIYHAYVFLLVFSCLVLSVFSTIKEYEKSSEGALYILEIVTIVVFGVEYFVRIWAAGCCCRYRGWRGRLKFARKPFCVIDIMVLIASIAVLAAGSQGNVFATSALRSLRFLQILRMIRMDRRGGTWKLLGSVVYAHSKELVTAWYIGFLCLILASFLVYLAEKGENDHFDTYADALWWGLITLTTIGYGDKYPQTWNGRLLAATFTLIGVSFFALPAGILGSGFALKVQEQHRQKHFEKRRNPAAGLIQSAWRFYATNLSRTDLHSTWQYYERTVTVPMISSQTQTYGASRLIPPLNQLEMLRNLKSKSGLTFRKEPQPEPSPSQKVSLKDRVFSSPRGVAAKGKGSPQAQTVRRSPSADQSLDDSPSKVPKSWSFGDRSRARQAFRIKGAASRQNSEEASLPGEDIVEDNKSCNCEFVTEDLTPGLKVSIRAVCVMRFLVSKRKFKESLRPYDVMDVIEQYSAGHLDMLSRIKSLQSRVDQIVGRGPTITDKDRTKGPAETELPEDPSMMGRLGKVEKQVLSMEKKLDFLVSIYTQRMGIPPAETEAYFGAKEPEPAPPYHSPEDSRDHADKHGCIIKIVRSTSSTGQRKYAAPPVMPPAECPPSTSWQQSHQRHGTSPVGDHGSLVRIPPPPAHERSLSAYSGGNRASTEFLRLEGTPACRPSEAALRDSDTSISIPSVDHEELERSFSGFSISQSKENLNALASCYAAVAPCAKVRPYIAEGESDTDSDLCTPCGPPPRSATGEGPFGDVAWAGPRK
KCNQ2 pot: potentiators of rat KCNQ2 potassium channel | Potassium voltage-gated channel subfamily KQT member 2 (Rattus norvegicus), O88943 | CHO-K1 KCNQ2, FluxOR thallium flux fluorescence; hits give high values | B-score at 10 µM | 0.54% of 310,000 active | AID 2239, 2010;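 active = fluorescence ratio B-score at least 3 SD of library B-scores, with initial fluorescence B-score within 3 of them, cut at about 5.3 in these data; same plate scores as AID 2156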;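 also: B-score of peak minus minimum over baseline fluorescence ratio after K+ and Tl+ stimulus; positive B-score means potentiation of KCNQ2 with more thallium influx and brighter signal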
Of the large screens only hits and unclear results are named; the others gave an inactive call. Rows were chosen to be rich in hits. Some 1.6% of all compounds tested hit in one or more screens of this group.

O=[N+]([O-])c1ccc2nc(SCc3ccccc3Cl)sc2c1	KCNQ2 inh -9.92
O=C(OC1CCOC1=O)C1CCN(S(=O)(=O)c2ccc(Cl)c(C(F)(F)F)c2)CC1 (centres undefined)	none (no result: KCNQ2 pot)
COC(=O)/C(C#N)=C/c1c(-c2ccccc2)nc2n1CCS2	none (no result: KCNQ2 pot)
Cc1ccc(-c2cc(C(=O)N3CCN(c4ccc(F)cc4)CC3)c3ccccc3n2)o1	KCNQ2 inh -6
Cc1cccc(N2CCN(CCCNC(=O)c3ccc(NC(=O)C4=CSCCO4)cc3)CC2C)c1 (centres undefined)	none
COc1ccc(C(CNC(=O)c2oc3cc(C)c(C)cc3c2C)N2CCCCC2)cc1 (centres undefined)	none (no result: KCNQ2 pot)
COc1cccc(NC(=O)C(=O)NCCC2CCCCN2S(=O)(=O)c2ccccc2)c1 (centres undefined)	none
Clc1ccccc1CN(Cc1ccccc1)C(c1cccs1)c1nnnn1C1CCCC1 (centres undefined)	KCNQ2 inh -5.84
O=C(CSc1nnc(-c2ccncc2)n1-c1ccccc1)NC1CC1	none
Cc1ccc(C(=O)Nc2cccc(C(=O)O)c2)cc1	none
Cc1nn(C(=O)c2nn(C)cc2[N+](=O)[O-])c(C)c1Cl	none
Cc1cc(NC(=O)c2cc(-c3ccc(C)s3)nc3ccccc23)no1	none (no result: KCNQ2 pot)
O=C(O)CN1C(=O)/C(=C/c2ccccc2Br)Oc2ccccc21	none (no result: KCNQ2 pot)
COc1cccc(CN2CCN(C(=O)c3cc(-c4ccncc4)nc4ccc(C)cc34)CC2)c1	KCNQ2 inh -5.9
Cc1cc(C)n(-c2nc3ccccc3nc2NCCc2ccccc2)n1	KCNQ2 inh -7.46
O=[N+]([O-])c1cc(-c2ncccn2)c([N+](=O)[O-])s1	KCNQ2 inh -9.58
CC(=O)c1ccc(NC(=S)N2CCCC(CO)C2)cc1 (centres undefined)	KCNQ2 pot 13
O/N=C/c1cc(Br)cc(Br)c1OCc1ccccc1	KCNQ2 inh -5.6
CCCCNC(=O)Oc1ccc(C(=O)N2c3ccccc3NC(=O)C2C)cc1 (centres undefined)	none (no result: KCNQ2 pot)
COc1cc(CNC(=O)C2CCC(=O)N(C3CCCCCC3)C2)cc(OC)c1 (centres undefined)	none
Cc1cc(C)c2nc(N3CCCC(C(=O)NCCCN4CCOCC4)C3)sc2c1 (centres undefined)	none (no result: KCNQ2 pot)
Cc1ccc(S(=O)(=O)N(C)CCCC(=O)Nc2ccc(C)cc2C)cc1	KCNQ2 pot 6.23
Cc1cccc(N=Cc2cc3c(cc2[N+](=O)[O-])OCO3)c1	KCNQ2 inh -6.5
CCOC(=O)N1CCN(Cc2cc(Cl)c3cccnc3c2O)CC1	KCNQ2 pot 15
Cc1cc(C(=O)NC2CC(C)(C)Cc3c2cnn3-c2ccccc2C)c(C)o1 (centres undefined)	KCNQ2 inh -5.7
COc1c(C(=O)Nc2ccccc2N2CCOCC2)cc2ccccc2c1Br	KCNQ2 inh -7.5
CCOC(=O)N1CCN(C(=O)c2cc(Cl)c(Cl)cc2C(=O)O)CC1	none (no result: KCNQ2 pot)
Cc1ccc[n+](CC(=O)Nc2cc(C(F)(F)F)ccc2Cl)c1	none
CCn1nc(C(=O)OC(C(=O)c2c[nH]c3ccccc23)c2ccccc2)c2ccccc2c1=O (centres undefined)	KCNQ2 inh -8.04
Clc1ccc(SCc2cn3ccsc3n2)cc1	none (no result: KCNQ2 pot)
O=S(=O)(NCCCN1CCOCC1)c1ccc(Cl)cc1	KCNQ2 pot 8
Cc1cccc(C(=O)N[C@H](C(=O)OCC(=O)NC(=O)c2cccn2C)C(C)C)c1	none
Cc1ccccc1NC1=NC(=S)N(c2ccccc2)C12CCOC(C)(C)C2 (centres undefined)	none
O=C(C/C=N/OCc1c(Cl)cccc1Cl)c1cnc(-c2ccccc2)s1	none (no result: KCNQ2 pot)
O=C(NCCCN1CCOCC1)NC12CC3CC(CC(C3)C1)C2	none (no result: KCNQ2 pot)
COc1ccc(C(CNC(=O)c2oc3ccc(F)cc3c2C)N2CCCCC2)cc1 (centres undefined)	KCNQ2 inh -6.29
O=C1c2cccc3cccc(c23)C(=O)N1CCN1CCN(CC(O)COCc2ccc(Cl)cc2)CC1 (centres undefined)	KCNQ2 inh -5.73
Cn1c2ccccc2c2cc(/C=N/NC(=O)c3cc(O)cc(O)c3)ccc21	none (no result: KCNQ2 pot)
OC(CNCCc1ccc(C(F)(F)F)cc1)COc1cccc2ccccc12 (centres undefined)	KCNQ2 inh -7.1
Cc1cc(C)nc(SCC(=O)N2CCc3ccccc32)n1	none (no result: KCNQ2 pot)
CCN(CC)CC(O)COC(c1ccccc1)c1ccccc1 (centres undefined)	none
Cc1cc(F)ccc1NC(=O)CCCN(C)S(=O)(=O)c1ccc(F)cc1	none
CCn1c(-c2cc(-c3ccccc3OC)nc3ccccc23)n[nH]c1=S	KCNQ2 inh -7.2
CCN(CC)S(=O)(=O)c1ccc(N2CCOCC2)c(NC(=O)c2cc3ccccc3oc2=O)c1	KCNQ2 inh -5.54
COC(=O)c1nn(-c2ccc(OC)cc2)ccc1=O	none (no result: KCNQ2 pot)
COc1ccccc1-n1c(SC)nc2c(sc(=S)n2-c2ccccc2)c1=O	none
COc1cc(COCC(O)CN2CCN(CCN3C(=O)c4cccc5cccc(c45)C3=O)CC2)cc(OC)c1OC (centres undefined)	none
O=C(C1=C[C@@H](c2ccc(Br)cc2)C[C@@H](OCc2ccc(CO)cc2)O1)N1CCN(Cc2ccc3c(c2)OCO3)CC1	KCNQ2 inh -6.3
O=C(/C=C/c1ccc(Br)cc1)c1ccco1	none (no result: KCNQ2 pot)
COc1cccc(NC(=O)CCc2c(C)nc3nc(CNC(=O)c4cccc(F)c4)nn3c2C)c1	none
O=C(CNC(=O)c1ccccc1F)NCCOc1ccccc1Cl	none
COc1ccc(-c2nc3ccccc3[nH]2)cc1	none (no result: KCNQ2 pot)
COc1ccc(S(=O)(=O)NNc2nc(C)cc(C)n2)cc1Br	none
Cc1ccc(CNC(=O)C2(S(=O)(=O)c3ccccc3)CC=CC2)cc1	none
CCOC(=O)c1c(NC(=O)CN2CCCc3ccccc32)sc(C)c1C	none (no result: KCNQ2 pot)
COc1cc(-c2csc(N3CCOCC3)n2)cc(OC)c1OC	none
COC(=O)c1cn(C(=O)c2cc(OC)cc(OC)c2)c2ccccc12	KCNQ2 inh -6.3
COc1ccc(NC(=S)NC(=O)c2cncc(Br)c2)c(OC)c1	none (no result: KCNQ2 pot)
CCOC(=O)N1C(=O)[C@](CC)(c2ccccc2)N1C(=O)OCC	none
N=c1c2c(-c3ccccc3)c(-c3ccccc3)n(Cc3ccco3)c2ncn1CCCO	none (no result: KCNQ2 pot)
Cn1c(=O)c([N+](=O)[O-])c(NCCCn2ccnc2)c2ccccc21	none (no result: KCNQ2 pot)
CC1Cc2ccccc2N1C(=O)CCn1c(=O)sc2ccccc21 (centres undefined)	KCNQ2 inh -6
CC(=O)c1cn(CC(=O)Nc2ccccc2C(F)(F)F)c2ccccc12	none (no result: KCNQ2 pot)
O=[N+]([O-])c1cc2c(cc1C=Nc1ccccc1)OCO2	none (no result: KCNQ2 pot)
COc1ccc(/C(C)=N/NC(=O)c2cccc(S(=O)(=O)N3CCCC3)c2)c(O)c1	none (no result: KCNQ2 pot)
Cc1c(C)c2ccc(OCC(=O)N(C)C3CCS(=O)(=O)C3)c(C)c2oc1=O (centres undefined)	none
CC1(C)Cc2c(c(N3CCCC3)nc3sc4c(N5CCNCC5)ncnc4c23)CO1	none (no result: KCNQ2 pot)
COC(=O)C1=C(C)N(Cc2ccccc2)C(=O)/C1=C\c1ccco1	KCNQ2 inh -5.73
CC1c2cc3c(cc2CCN1C(=O)c1cccc(Cl)c1)OCCCO3 (centres undefined)	none (no result: KCNQ2 pot)
COc1ccccc1NC(=O)C(=O)NCC(c1ccco1)N1CCc2ccccc2C1 (centres undefined)	none (no result: KCNQ2 pot)
COc1ccc(-c2csc(NCc3ccco3)n2)cc1C	none (no result: KCNQ2 pot)
COc1ccc(-c2csc(N3CCN(c4cc(C)nc5ccccc45)CC3)n2)cc1OC	KCNQ2 inh -6.3
CCOc1ccccc1NC(=O)c1ccccc1-c1ccccc1	KCNQ2 inh -5.6
CC(C)(C)N(NC(=O)OCc1ccccc1)C(=O)c1ccccc1Cl	KCNQ2 pot 7.7
C=CCn1c(C(C)NC(=O)C(C)(C)C)nc2ccccc21 (centres undefined)	KCNQ2 inh -6.6

Source: PubChem BioAssay
